In all, about 360,000 compounds went through this assay and about 1,100 (0.31%) were called active. The entries come from a sample that favours actives as a whole. A number with no mark means an inactive call. No stated cut-off is given here; in the data, active means activity change below about -80%; inconclusive means mostly about -51% to -80%; inactive means weaker than that.
target: RAC-alpha serine/threonine-protein kinase (Homo sapiens) (UniProt P31749); assay: HTS Assay for Inhibitors of Akt Phophorylation: Primary Screen; conditions: Neuro2A IGF-stimulated pAkt S473 HTRF, 20 min; at 50 µM, active compounds read low
Procedure, shortened: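 Single-point screen (50 µM final compound) in Neuro2A cells stimulated 20 min with 6 nM IGF at 37 deg C. After lysis, Ser473-phosphorylated Akt read by HTRF (ex 330 nm, em 615/665 nm) as the 665/615 ratio.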
On the % scale 0 is the no-effect control and ±100 the full control effect.

SMILES	activity change
S=C(NCCC1=CCCCC1)Nc1ccccc1	-117% (active)
COc1cc(OC)c(NS(=O)(=O)c2cn(C)cn2)cc1Cl	inactive
Cc1cccc(C)c1NC(=O)C(c1cccc(F)c1)N1CCN(C)CC1 (stereo unspecified)	inactive
Nc1nnc(SCn2nnc3ccccc3c2=O)s1	inactive
Cn1cnc(S(=O)(=O)N2C[C@@H](O)COC[C@@H]3O[C@H](CC(=O)NC4CCC4)CC[C@H]32)c1	inactive
COc1ccc(N2C(=O)CCC(C(=O)N(C)C3CCCCC3)C2c2ccc(OC)c(OC)c2)cc1 (stereo unspecified)	inactive
CSc1ccc(-c2c(C#N)c(N)nc3c2c(C)nn3-c2ccccc2)cc1	-83.6% (active)
CCc1c(-c2ccc(F)cc2)ncn1Cc1cccc(-c2ccccc2)c1	inactive
CCCCCNC(=O)C1C(=O)Nc2ccccc2C(=O)N1C(C)(C)C (stereo unspecified)	inactive
CCOc1ccc2c(c1)cc(CN(C(=O)CC)C1CCCCC1)c1nnnn12	1.69%
CCCc1nnc(NC(=O)CCC(=O)N2CCN(S(=O)(=O)c3ccc(OC)cc3)CC2)s1	inactive
CCOC(=O)CSc1nnc(CNc2ccc(F)cc2)o1	inactive
Cc1ccc2c(c1)N(C(=O)CCC(=O)NCc1cccnc1)CCO2	inactive
O=C(C(Cc1ccccc1)n1cccc1)N1CCN(C2CCCCC2)CC1 (stereo unspecified)	inactive
Cc1noc(COc2ccccc2OCc2onc(C)c2Cl)c1Cl	-112% (active)
CCCc1ccc(-c2csc(NC(=O)Cc3cccs3)n2)cc1	-105% (active)
COC(=O)c1c(C)[nH]c(C(=O)/C=C/c2ccc(Cl)cc2)c1C	inactive
Cc1ccc(Cc2nnc(SCC(=O)Nc3ccc(C)cc3C)[nH]c2=O)cc1	inactive
O=C(Cc1cccs1)Nc1ccc([N+](=O)[O-])cc1	inactive
COc1cccc(N(C(=O)CNC(=O)c2ccco2)C(C(=O)NC2CCCCC2)c2cccnc2)c1 (stereo unspecified)	inactive
CN(c1cccc(NC(=O)c2ccc(CN3CCc4ccccc4C3)cc2)c1)S(C)(=O)=O	inactive

SMILES	activity change
CCc1c(Nc2ccccc2C)nc(N)[nH]c1=O	inactive
O=C(c1c(F)cccc1Cl)N1CCN(c2ccccn2)CC1	inactive
NC(=NC(=O)c1ccccc1)C1=C(O)CCC1=O	-110% (active)
N#Cc1c(NC(=O)CSc2nc3ccccc3c(=O)n2Cc2ccco2)sc2c1CCCC2	-91.1% (active)
COCc1cc(C)nc(SCC(=O)Nc2cccc(C)c2)c1C#N	inactive
O=C(CCn1ccc([N+](=O)[O-])n1)Nc1nccs1	inactive
Cc1ccc(S(=O)(=O)N2C[C@H]3n4c(=O)ccc(=O)n4C[C@H](OC(=O)NC4CCCC4)[C@@]3(O)C2)cc1	inactive
O=C(NC1CCCCC1)C(c1cc2ccccc2o1)n1c(=O)c(-c2ccco2)nc2ccccc21 (stereo unspecified)	inactive
CC(=O)Cc1nsc(NC(=O)c2ccc(Cl)cc2Cl)n1	inactive
CC(C)c1cc(Cn2c3ccccc3c(=O)n2C(C)Cn2cc(C3CC3)nn2)on1 (stereo unspecified)	inactive
Cc1ccc(Cl)c(OCC(=O)N2CCc3ccccc3C2)c1	inactive
O=C(Nc1ncc2c(n1)-c1ccccc1OC2)c1ccc(Cl)cc1	-120% (active)
CCc1cccc(NC(=S)N(CCN(C)C)C2CCN(C(C)C)CC2)c1	inactive
O=C1Nc2ccccc2-n2nnnc2C1N1CCN(c2cccc(C(F)(F)F)n2)CC1 (stereo unspecified)	inactive
c1ccc(COc2nsnc2N2CCOCC2)cc1	inactive
Cn1cccc1C(=O)N1CCc2ccccc2C1	inactive
COc1cc2ccccc2cc1C(=O)Nc1ccccc1C	inactive
Cc1cccc(NC(=O)CSc2nc3c(c(=O)[nH]2)CCCC3)c1C	inactive
O=C(NC(=O)c1ccc(Cl)c(Cl)c1)OC1CCS(=O)(=O)C1 (stereo unspecified)	inactive
CCCCCNC(=O)C(c1ccc(OC)cc1)n1c(=O)c(-c2ccccc2)nc2ccccc21 (stereo unspecified)	inactive
Cc1ccc2c(c1)N(CC(=O)N(Cc1ccccn1)Cc1ccco1)C(=O)C(C(C)C)O2 (stereo unspecified)	1.92%

SMILES	activity change
CO[C@@H]1CN(C)C(=O)c2cc(NC(=O)C3CC3)ccc2OC[C@H](C)N(C(=O)CN2CCOCC2)C[C@@H]1C	inactive
COC(=O)C1=CN(c2c(C)cc(C)cc2C)C(N)=C(C#N)C1c1cccc(F)c1 (stereo unspecified)	inactive
CCOC(=O)NN1C(=O)c2ccccc2NC1c1ccccc1O (stereo unspecified)	inactive
COc1ccc(C)cc1NC(=O)CCS(=O)(=O)c1cccc2nonc12	16.6%
Cc1cc(=O)n2nc(N3CCC(C(=O)Nc4c(F)c(F)c(F)c(F)c4F)CC3)sc2n1	inactive
CCOc1ccc(N(CC(=O)OC)S(=O)(=O)c2c(C)noc2C)cc1	inactive
Cc1cc(NC(=O)CSc2nc(C(C)C)nc3sc4c(c23)CCC(C)C4)no1 (stereo unspecified)	-89.6% (active)
O=C(O)Cc1csc(-c2cccc(Oc3ccccc3)c2)n1	inactive
C=CCC1(C(=O)N(C)Cc2ccccc2)CCN(C(=O)OC(C)(C)C)CC1	inactive
CCCCCc1c(Cc2ccccc2)ncn1CCc1ccccc1OC	inactive
O=C(O)CSc1nnc(-c2ccc3c(c2)OCO3)n1-c1ccccc1	inactive
FC(F)(F)c1cnc(Oc2ccccc2-c2nnc(-c3ccc(Cl)cc3)o2)c(Cl)c1	-102% (active)
C=Cc1ccc(C(=O)N2CCCC(CCC(=O)N3CCN(c4ccccn4)CC3)C2)cc1 (stereo unspecified)	inactive
O=C(CCCn1c(=O)oc2ccccc21)Nc1cccnc1	5.91%
CCOC(=O)[C@]12CCCC=C1N(CCC1=CCCCC1)C(=O)[C@H](CC(=O)N1CCOCC1)C2	inactive
COc1ccccc1P(=O)(c1ccccc1)c1ccccc1NC(C)=O (stereo unspecified)	inactive
COC(=O)[C@]12CCCCC=C1N(Cc1ccc(Cl)cc1Cl)C(=O)[C@H](CC(=O)NCc1cccc3ccccc13)C2	inactive
Cc1nc2cc(NC(=O)CSc3nc4c(C)cccc4cc3C#N)ccc2s1	-95.1% (active)
COC(=O)c1nc(NC(=O)c2ccc(Cl)cc2)n[nH]1	inactive
O=C(C[C@H]1CC[C@@H](NC(=O)c2ccncc2)[C@@H](CO)O1)NCC1CC1	inactive
CCc1ccccc1N(CC(=O)NCCSCc1ccco1)S(C)(=O)=O	inactive

SMILES	activity change
COc1ccc(C(C(=O)Nc2c(C)cccc2C)N2CCN(c3ccc(C)cc3)CC2)cc1 (stereo unspecified)	inactive
Nc1ccc(N=Nc2ccccc2Cl)c(N)n1	inactive
Cc1cccc(C2C3=C(CCCC3=O)N=C3c4ccccc4C(=O)C32)c1 (stereo unspecified)	inactive
Cc1cc(OCCOc2cccc3cccnc23)c(C)cc1Cl	inactive
CC(NC(=O)C(=O)Nc1nccs1)c1ccccc1 (stereo unspecified)	inactive
COc1ccc(C(O)C(O)(C(=O)OC(C)C)c2ccc(C)cc2)cc1 (stereo unspecified)	inactive
O=C(COC(=O)c1cc([N+](=O)[O-])ccc1NCc1ccccc1)NC1CCCCC1	inactive
Cc1ccccc1Nc1nnc(C)c(=O)[nH]1	-109% (active)
Cc1cccc2nc(CNc3ccc(F)cc3)cn12	-128% (active)
O=C(COC(=O)c1ccccc1O)NCc1ccco1	inactive
COCCn1c(-c2ccc(OC)c(OC)c2)nc2ccccc21	-119% (active)
CCOC(=O)c1sc(NC(=O)CCN2CCOCC2)c(C(=O)OCC)c1C	-80.1% (active)
COC(=O)[C@@]12C[C@@H](CC(=O)N3CCC(c4ccccc4)CC3)C(=O)N(Cc3ccccc3)C1=CCC(C)(C)C2	inactive
COc1nc(Oc2ccc(=O)n(C)n2)nc(N(C)C)n1	6.07%
O=C(Nc1ncc2c(n1)CC(c1ccco1)CC2=O)c1ccc(Cl)cc1 (stereo unspecified)	inactive
Cc1cccc(C(=O)OC(C)CN2CCCC2)c1 (stereo unspecified)	inactive
COc1ccc(N2c3ccccc3CN(Cc3ccccc3)[C@@H](C)[C@H]2Cc2ccc(-c3ccccc3)cc2)cc1	inactive
O=C(Nc1ccc2c(c1)C(=O)OC2)Nc1cccc2ccccc12	inactive

Reference: PubChem BioAssay AID651550 (National Center for Advancing Translational Sciences (NCATS), 2012)
